# From PubChem BioAssay
# Values joined by “and” are separate entries in the source; they are usually repeats but may differ in a detail not shown here. Equal values may be shown once. Where a structure was tested more than once in an assay, its records may differ in their call. Active and inactive are the calls of the source. No stated cut-off is given here; in the data, active means inhibition above about 80%; inactive means the rest.
# Test: HDN33 neuroblastoma growth inhibition, cell-based, chromothripsis tumors, cisplatin or BGB combos (AID 1671450);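 further: cells exposed to compound for four days; 0% = vehicle DMSO and 100% = cell killing by high DMSO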
# Conditions: HDN33 neuroblastoma cells, at 0.5 µM, stronger effect = higher value
row,SMILES,inhibition
1,COc1ccccc1S(=O)(=O)Nc1ccc2c(c1)CN(C)C(=O)N2,-28.2% (inactive)
2,Cc1cc(C#N)cc(C)c1Oc1nc(Nc2ccc(C#N)cc2)nc(N)c1Br,-5.11% (inactive)
3,Nc1ncn(C2OC(CO)C(O)C2O)c(=O)n1 (stereo not drawn),3.8% (inactive)
4,Cc1cc(C)c(Nc2ccnc(Nc3ccc(C#N)cc3)n2)c(C)c1,0.3% (inactive)
5,COc1ccc(CC(N)C(=O)NC2C(CO)OC(n3cnc4c(N(C)C)ncnc43)C2O)cc1 (stereo not drawn),75.5% (inactive) and 96.4% (active)
6,O=c1ccn(C2OC(CO)C(O)C2O)c(=O)[nH]1 (stereo not drawn),23.7% (inactive) and 2.11% (inactive)
7,CC=C1NC(=O)C2CSSCCC=CC(CC(=O)NC(C(C)C)C(=O)N2)OC(=O)C(C(C)C)NC1=O (stereo not drawn),99.7% (active) and 99.8% (active)
8,CN(C)CC(=O)Nc1ccc2[nH]c(=O)c3ccccc3c2c1,6.02% (inactive) and -1.05% (inactive) and -19% (inactive)
9,CC1OC(n2cc(F)c(=O)[nH]c2=O)C(O)C1O (stereo not drawn),-30.6% (inactive)
10,Nc1ccn(C2OC(CO)C(O)C2(F)F)c(=O)n1 (stereo not drawn),87.6% (active) and 87.3% (active) and 83.2% (active)
11,Cc1cn(C2CC(N=[N+]=[N-])C(CO)O2)c(=O)[nH]c1=O (stereo not drawn),-49.6% (inactive) and 10.8% (inactive)
12,CC(C=CC(=O)NO)=CC(C)C(=O)c1ccc(N(C)C)cc1 (stereo not drawn),92.3% (active)
13,NC(=S)NN=Cc1ncccc1N,11.9% (inactive)
14,CC(C)(C#N)c1ccc(N2C(=O)OCc3cnc4ccc(-c5cnc6ccccc6c5)cc4c32)cc1,3.13% (inactive)
15,CC1CN(c2c(F)c(N)c3c(=O)c(C(=O)O)cn(C4CC4)c3c2F)CC(C)N1 (stereo not drawn),-0.91% (inactive)
16,CCCCN(Cc1ccc(C(=O)NO)cc1)C(=O)Nc1ccccc1,23.8% (inactive) and 15.6% (inactive)
17,O=c1[nH]cnc2c1ncn2C1OC(CO)C(O)C1O (stereo not drawn),-41% (inactive) and -8.53% (inactive)
18,Cc1cc(C=CC#N)cc(C)c1Nc1ccnc(Nc2ccc(C#N)cc2)n1,-0.82% (inactive)
19,CC(Oc1cc(-c2cnn(C3CCNCC3)c2)cnc1N)c1c(Cl)ccc(F)c1Cl (stereo not drawn),3.71% (inactive)
20,O=C(O)c1cc2cccc([N+](=O)[O-])c2[nH]1,-19.2% (inactive)
21,O=c1[nH]c(=O)n(C2CC(O)C(CO)O2)cc1I (stereo not drawn),-18.4% (inactive)

# Same assay, conditions: HDN33 neuroblastoma cells, cisplatin combo, at 5 µM, stronger effect = higher value
row,SMILES,inhibition
1,COc1ccccc1S(=O)(=O)Nc1ccc2c(c1)CN(C)C(=O)N2,19.3%
2,Cc1cc(C#N)cc(C)c1Oc1nc(Nc2ccc(C#N)cc2)nc(N)c1Br,-9.1%
3,Nc1ncn(C2OC(CO)C(O)C2O)c(=O)n1 (stereo not drawn),38.5%
4,Cc1cc(C)c(Nc2ccnc(Nc3ccc(C#N)cc3)n2)c(C)c1,3.99%
5,COc1ccc(CC(N)C(=O)NC2C(CO)OC(n3cnc4c(N(C)C)ncnc43)C2O)cc1 (stereo not drawn),99.9% and 100%
6,O=c1ccn(C2OC(CO)C(O)C2O)c(=O)[nH]1 (stereo not drawn),22% and -0.337%
7,CC=C1NC(=O)C2CSSCCC=CC(CC(=O)NC(C(C)C)C(=O)N2)OC(=O)C(C(C)C)NC1=O (stereo not drawn),99.8% and 99.9%
8,CN(C)CC(=O)Nc1ccc2[nH]c(=O)c3ccccc3c2c1,17.1% and 1.58% and -10.8%
9,CC1OC(n2cc(F)c(=O)[nH]c2=O)C(O)C1O (stereo not drawn),-12.9%
10,Nc1ccn(C2OC(CO)C(O)C2(F)F)c(=O)n1 (stereo not drawn),81.7% and 86.5% and 82.8%
11,Cc1cn(C2CC(N=[N+]=[N-])C(CO)O2)c(=O)[nH]c1=O (stereo not drawn),-26% and 16.6%
12,CC(C=CC(=O)NO)=CC(C)C(=O)c1ccc(N(C)C)cc1 (stereo not drawn),99.9%
13,NC(=S)NN=Cc1ncccc1N,80.1%
14,CC(C)(C#N)c1ccc(N2C(=O)OCc3cnc4ccc(-c5cnc6ccccc6c5)cc4c32)cc1,12.1%
15,CC1CN(c2c(F)c(N)c3c(=O)c(C(=O)O)cn(C4CC4)c3c2F)CC(C)N1 (stereo not drawn),-6.01%
16,CCCCN(Cc1ccc(C(=O)NO)cc1)C(=O)Nc1ccccc1,52.4% and 49.4%
17,O=c1[nH]cnc2c1ncn2C1OC(CO)C(O)C1O (stereo not drawn),-53.5% and 3.12%
18,Cc1cc(C=CC#N)cc(C)c1Nc1ccnc(Nc2ccc(C#N)cc2)n1,4.37%
19,CC(Oc1cc(-c2cnn(C3CCNCC3)c2)cnc1N)c1c(Cl)ccc(F)c1Cl (stereo not drawn),68.7%
20,O=C(O)c1cc2cccc([N+](=O)[O-])c2[nH]1,-1.64%
21,O=c1[nH]c(=O)n(C2CC(O)C(CO)O2)cc1I (stereo not drawn),3.9%

# Same assay, conditions: HDN33 neuroblastoma cells, measured here: with BGB IC20 combination, at 0.5 µM, stronger effect = higher value
row,SMILES,inhibition
1,COc1ccccc1S(=O)(=O)Nc1ccc2c(c1)CN(C)C(=O)N2,-28.2%
2,Cc1cc(C#N)cc(C)c1Oc1nc(Nc2ccc(C#N)cc2)nc(N)c1Br,-9.33%
3,Nc1ncn(C2OC(CO)C(O)C2O)c(=O)n1 (stereo not drawn),-3.13%
4,Cc1cc(C)c(Nc2ccnc(Nc3ccc(C#N)cc3)n2)c(C)c1,-2.53%
5,COc1ccc(CC(N)C(=O)NC2C(CO)OC(n3cnc4c(N(C)C)ncnc43)C2O)cc1 (stereo not drawn),78.8% and 94.9%
6,O=c1ccn(C2OC(CO)C(O)C2O)c(=O)[nH]1 (stereo not drawn),17.2% and -17.5%
7,CC=C1NC(=O)C2CSSCCC=CC(CC(=O)NC(C(C)C)C(=O)N2)OC(=O)C(C(C)C)NC1=O (stereo not drawn),99.7% and 99.8%
8,CN(C)CC(=O)Nc1ccc2[nH]c(=O)c3ccccc3c2c1,-3% and -3.63% and -21.1%
9,CC1OC(n2cc(F)c(=O)[nH]c2=O)C(O)C1O (stereo not drawn),-22.1%
10,Nc1ccn(C2OC(CO)C(O)C2(F)F)c(=O)n1 (stereo not drawn),88.2% and 89.8% and 84.6%
11,Cc1cn(C2CC(N=[N+]=[N-])C(CO)O2)c(=O)[nH]c1=O (stereo not drawn),-50.2% and 15%
12,CC(C=CC(=O)NO)=CC(C)C(=O)c1ccc(N(C)C)cc1 (stereo not drawn),85.6%
13,NC(=S)NN=Cc1ncccc1N,3.11%
14,CC(C)(C#N)c1ccc(N2C(=O)OCc3cnc4ccc(-c5cnc6ccccc6c5)cc4c32)cc1,34.2%
15,CC1CN(c2c(F)c(N)c3c(=O)c(C(=O)O)cn(C4CC4)c3c2F)CC(C)N1 (stereo not drawn),11.5%
16,CCCCN(Cc1ccc(C(=O)NO)cc1)C(=O)Nc1ccccc1,24.6% and 6.38%
17,O=c1[nH]cnc2c1ncn2C1OC(CO)C(O)C1O (stereo not drawn),-43% and -17%
18,Cc1cc(C=CC#N)cc(C)c1Nc1ccnc(Nc2ccc(C#N)cc2)n1,-15.3%
19,CC(Oc1cc(-c2cnn(C3CCNCC3)c2)cnc1N)c1c(Cl)ccc(F)c1Cl (stereo not drawn),-2.84%
20,O=C(O)c1cc2cccc([N+](=O)[O-])c2[nH]1,-22.3%
21,O=c1[nH]c(=O)n(C2CC(O)C(CO)O2)cc1I (stereo not drawn),-28.5%
